The panel holds about 79,000 compounds, 15% with a hit somewhere; the sample as a whole holds those more often. Active and inactive are the calls of the source. No stated cut-off is given here; in the data, active means growth inhibition above about 70%; inactive means the rest.
Legend:
[1] = NCI Yeast Anticancer Drug Screen. Data for the rad52 strain (AID 147);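 further: 0% = growth of vehicle-treated control cultures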; settings: S. cerevisiae rad52 mutant growth inhibition, stronger effect = higher value
Outline: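 Growth of repair-deficient yeast cells was compared between compound-treated and vehicle-treated cultures to give percent inhibition.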

[2] = NCI Yeast Anticancer Drug Screen. Data for the wt1 strain (AID 149);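 further: 0% = growth of vehicle-treated wt1 cultures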; settings: S. cerevisiae wt1 strain (SPY 50644) growth inhibition, stronger effect = higher value
Outline: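 wt1 strain grown with compound or vehicle; inhibition taken from the growth difference.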

[3] = NCI Yeast Anticancer Drug Screen. Data for the rad50EPP+ strain (AID 151);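 further: 0% = growth of vehicle-treated control cultures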; settings: S. cerevisiae rad50 mutant strain, stronger effect = higher value
Outline: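 Measured: growth inhibition of rad50EPP+ yeast. Reference: vehicle-treated controls. Screen uses strains with defined genetic alterations in DNA damage repair or cell cycle control.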

[4] = NCI Yeast Anticancer Drug Screen. Data for the mgt1 strain (AID 153); settings: S. cerevisiae mgt1 mutant growth inhibition, stronger effect = higher value
Outline: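 Compounds were applied to mgt1 mutant yeast, and growth was then compared against vehicle-treated control cultures to give percent inhibition.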

[5] = NCI Yeast Anticancer Drug Screen. Data for the rad50 strain (AID 155);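 further: 0% = growth of vehicle-only cultures of the same strain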; settings: S. cerevisiae rad50 strain growth inhibition, stronger effect = higher value
Outline: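 DNA repair mutant yeast, compound exposure, growth read-out; inhibition is taken relative to vehicle.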

[6] = NCI Yeast Anticancer Drug Screen. Data for the mec2-1 strain (AID 157); settings: S. cerevisiae mec2-1 strain, stronger effect = higher value
Outline: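 Compounds were applied to mec2-1 yeast cells. Their growth was then compared with that of vehicle-treated cultures to give growth inhibition.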

[7] = NCI Yeast Anticancer Drug Screen. Data for the rad14 strain (AID 159);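 further: 0% = growth of vehicle-treated control cultures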; settings: S. cerevisiae rad14 strain growth inhibition, stronger effect = higher value
Outline: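 DNA repair-defective yeast, compound-exposed; % growth inhibition derived by comparison with vehicle-treated controls.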

[8] = NCI Yeast Anticancer Drug Screen. Data for the sgs1 mgt1 strain (AID 161);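 further: 0% = growth of cultures given vehicle only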; settings: S. cerevisiae sgs1 mgt1 strain, stronger effect = higher value
Outline: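 Growth of a repair-deficient yeast mutant was monitored after compound treatment and expressed as inhibition relative to vehicle-treated cultures.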

[9] = NCI Yeast Anticancer Drug Screen. Data for the CLN2oe strain (AID 163);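 further: 0% = growth of vehicle-only control cultures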; settings: S. cerevisiae CLN2oe strain, stronger effect = higher value
Outline: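 Cells of an engineered yeast line with disturbed cell-cycle regulation are treated with compound. Inhibition of growth is then calculated relative to the vehicle-treated reference.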

[10] = NCI Yeast Anticancer Drug Screen. Data for the cln2 rad14 strain (AID 165);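 further: 0% = growth equal to vehicle treated cultures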; settings: S. cerevisiae cln2 rad14 strain, stronger effect = higher value
Outline: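 Strain: cln2 rad14 yeast, altered in cell cycle control and DNA damage repair. Read-out: growth inhibition vs vehicle.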

[11] = NCI Yeast Anticancer Drug Screen. Data for the bub3 strain (AID 167); settings: S. cerevisiae bub3 mutant strain, stronger effect = higher value
Outline: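 In this screen, a yeast mutant lacking normal mitotic checkpoint function is challenged with compound. Relative growth versus vehicle gives the inhibition value.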

[12] = NCI Yeast Anticancer Drug Screen. Data for the wt2 strain (AID 169);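 further: 0% = growth of vehicle-treated yeast cultures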; settings: S. cerevisiae wt2 strain growth inhibition, stronger effect = higher value
Outline: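 Growth of compound-treated yeast is measured and expressed as inhibition relative to vehicle-only controls.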

[13] = NCI Yeast Anticancer Drug Screen. Data for the mlh1 strain (AID 171);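 further: 0% = growth of vehicle-treated control cultures of the same strain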; settings: S. cerevisiae mlh1 strain growth inhibition, stronger effect = higher value
Outline: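 Test agents were incubated with yeast bearing a defined DNA damage repair or cell cycle control alteration; values are growth inhibition normalised to vehicle-treated cultures.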

[14] = NCI Yeast Anticancer Drug Screen. Data for the sgs1 strain (AID 173);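 further: 0% = growth of vehicle-only control cultures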; settings: S. cerevisiae sgs1 mutant, stronger effect = higher value
Outline: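 Strain with an altered DNA repair or cell cycle pathway exposed to compound. Growth then measured. Value = inhibition versus vehicle control.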

[15] = NCI Yeast Anticancer Drug Screen. Data for the mlh1 rad18 strain (AID 175); settings: S. cerevisiae mlh1 rad18 strain growth inhibition, stronger effect = higher value
Outline: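 A repair-deficient yeast strain is exposed to test compound, and growth is scored relative to vehicle-treated controls.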

[16] = NCI Yeast Anticancer Drug Screen. Data for the rad18 strain (AID 177); settings: S. cerevisiae rad18 mutant growth inhibition, stronger effect = higher value
Outline: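 DNA-repair-defective yeast; compound treatment; growth inhibition scored against vehicle.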

[17] = at 5.0 µM (retest, dose inferred, filed as 0.5)
[18] = at 50.0 µM (retest, dose inferred, filed as 5.0)

Measured: growth inhibition

O=C(NNC(=O)OCC(Cl)(Cl)Cl)OCC(Cl)(Cl)Cl
inactive: [1]; at 1.2 µM 0% | [1]; at 3.7 µM 0% | [1]; at 11.0 µM 2% | [1]; at 33.0 µM 2% | [1]; at 100.0 µM 31% | [2]; at 1.2 µM -1% | [2]; at 3.7 µM -2% | [2]; at 11.0 µM -3% | [2]; at 33.0 µM -3% | [2]; at 100.0 µM 11% | [3]; at 1.2 µM 0% | [3]; at 3.7 µM -2% | [3]; at 11.0 µM -1% | [3]; at 33.0 µM 0% | [3]; at 100.0 µM 11% | [4]; at 1.2 µM 0% | [4]; at 3.7 µM -4% | [4]; at 11.0 µM 48% | [5]; at 1.2 µM -1% | [5]; at 3.7 µM 0% | [5]; [17] -12% | [5]; at 11.0 µM 0% | [5]; at 33.0 µM 1% | [5]; [18] 1% | [5]; at 50.0 µM 20.6% | [5]; at 100.0 µM 23% | [6]; at 1.2 µM -6% | [6]; at 3.7 µM -8% | [6]; [17] -6% | [6]; at 11.0 µM -4% | [6]; at 33.0 µM 4% | [6]; [18] 6% | [6]; at 50.0 µM 20.9% | [6]; at 100.0 µM 32% | [7]; at 1.2 µM 1% | [7]; at 3.7 µM 1% | [7]; at 11.0 µM 3% | [7]; at 33.0 µM 6% | [7]; at 100.0 µM 26% | [8]; [17] 0% | [9]; at 1.2 µM -1% | [9]; at 3.7 µM -5% | [9]; at 11.0 µM -2% | [9]; at 33.0 µM 9% | [9]; at 100.0 µM 38% | [10]; [17] 4% | [10]; [18] 11% | [10]; at 50.0 µM -12.9% | [11]; at 1.2 µM -3% | [11]; at 3.7 µM -8% | [11]; [17] -5% | [11]; at 11.0 µM -6% | [11]; at 33.0 µM -4% | [11]; [18] 7% | [11]; at 50.0 µM 6.9% | [11]; at 100.0 µM 20% | [12]; at 1.2 µM -2% | [12]; at 3.7 µM -4% | [12]; at 11.0 µM 29% | [13]; at 1.2 µM -1% | [13]; at 3.7 µM -2% | [13]; at 11.0 µM 20% | [14]; at 1.2 µM -3% | [14]; at 3.7 µM -1% | [14]; at 11.0 µM 42% | [15]; [17] -1% | [15]; [18] 3% | [15]; at 50.0 µM 0.3% | [16]; at 1.2 µM -1% | [16]; at 3.7 µM 0% | [16]; at 11.0 µM 3% | [16]; at 33.0 µM 13% | [16]; at 100.0 µM 53%
active: [4]; at 33.0 µM 91% | [4]; at 100.0 µM 97% | [8]; [18] 96% | [8]; at 50.0 µM 90.3% | [12]; at 33.0 µM 89% | [12]; at 100.0 µM 96% | [13]; at 33.0 µM 88% | [13]; at 100.0 µM 96% | [14]; at 33.0 µM 92% | [14]; at 100.0 µM 97%

CCNC(=O)OCC1C2=C(C(=O)C(C)=C(N)C2=O)N2CC3C(N3C)C12OC (stereo unspecified)
active: [1]; at 100.0 µM 81% | [4]; at 100.0 µM 74% | [5]; [18] 70% | [5]; at 100.0 µM 78% | [6]; [18] 71% | [6]; at 100.0 µM 87% | [7]; at 100.0 µM 78% | [9]; at 100.0 µM 80% | [11]; at 100.0 µM 71% | [13]; at 100.0 µM 84% | [14]; at 100.0 µM 81% | [15]; [17] 73% | [15]; [18] 92% | [15]; at 50.0 µM 70.8% | [16]; at 11.0 µM 72% | [16]; at 33.0 µM 89% | [16]; at 100.0 µM 91%
inactive: [1]; at 1.2 µM 4% | [1]; at 3.7 µM 25% | [1]; at 11.0 µM 25% | [1]; at 33.0 µM 63% | [2]; at 1.2 µM -19% | [2]; at 3.7 µM -16% | [2]; at 11.0 µM -4% | [2]; at 33.0 µM 23% | [2]; at 100.0 µM 67% | [3]; at 1.2 µM 6% | [3]; at 3.7 µM -12% | [3]; at 11.0 µM -6% | [3]; at 33.0 µM 13% | [3]; at 100.0 µM 41% | [4]; at 1.2 µM 2% | [4]; at 3.7 µM 2% | [4]; at 11.0 µM 21% | [4]; at 33.0 µM 37% | [5]; at 1.2 µM 14% | [5]; at 3.7 µM 15% | [5]; [17] 34% | [5]; at 11.0 µM 19% | [5]; at 33.0 µM 57% | [5]; at 50.0 µM 58% | [6]; at 1.2 µM 9% | [6]; at 3.7 µM 13% | [6]; [17] 23% | [6]; at 11.0 µM 18% | [6]; at 33.0 µM 58% | [6]; at 50.0 µM 63.6% | [7]; at 1.2 µM -9% | [7]; at 3.7 µM -5% | [7]; at 11.0 µM 8% | [7]; at 33.0 µM 45% | [8]; [17] 23% | [8]; [18] 68% | [8]; at 50.0 µM 47.6% | [9]; at 1.2 µM 4% | [9]; at 3.7 µM 4% | [9]; at 11.0 µM 19% | [9]; at 33.0 µM 41% | [10]; [17] 14% | [10]; [18] 50% | [10]; at 50.0 µM 44.7% | [11]; at 1.2 µM 13% | [11]; at 3.7 µM 9% | [11]; [17] 21% | [11]; at 11.0 µM 10% | [11]; at 33.0 µM 36% | [11]; [18] 50% | [11]; at 50.0 µM 21.8% | [12]; at 1.2 µM -37% | [12]; at 3.7 µM -32% | [12]; at 11.0 µM -28% | [12]; at 33.0 µM 6% | [12]; at 100.0 µM 34% | [13]; at 1.2 µM 15% | [13]; at 3.7 µM 18% | [13]; at 11.0 µM 32% | [13]; at 33.0 µM 56% | [14]; at 1.2 µM 4% | [14]; at 3.7 µM 16% | [14]; at 11.0 µM 29% | [14]; at 33.0 µM 59% | [16]; at 1.2 µM 13% | [16]; at 3.7 µM 40%
